Compounds without any hit were thinned out: in the full panel of roughly 83,000, 20% have a hit.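 Activity criterion: percent growth below 10, measured after cells in 96-well plates were exposed to a single compound concentration for 48 hours.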 The source made the active and inactive calls.
How the values were obtained:
Assay in all cases: NCI-60 one-dose screen, 48 h (100 = growth as untreated, 0 = no growth, -100 = all killed)
Details in all cases: 10 µM unless noted
SR leukemia = test system: SR leukemia
RPMI-8226 leukemia = test system: RPMI-8226 leukemia
OVCAR-8 ovarian = test system: OVCAR-8 ovarian
OVCAR-5 ovarian = test system: OVCAR-5 ovarian
OVCAR-4 ovarian = test system: OVCAR-4 ovarian
SK-OV-3 ovarian = test system: SK-OV-3 ovarian
IGROV1 ovarian = test system: IGROV1 ovarian
OVCAR-3 ovarian = test system: OVCAR-3 ovarian
HS 578T breast = test system: HS 578T breast
NCI/ADR-RES ovarian = test system: NCI/ADR-RES ovarian

Measured: growth

O=c1c2ccccc2sc2c(NCCN3CCOCC3)nc3ccccc3c12
active: SR leukemia 3.91%
inactive: RPMI-8226 leukemia 40.3% | OVCAR-8 ovarian 58.8% | OVCAR-5 ovarian 84.9% | OVCAR-4 ovarian 65.6% | SK-OV-3 ovarian 50.8% | IGROV1 ovarian 66.2% | OVCAR-3 ovarian 79.2% | HS 578T breast 52.7% | NCI/ADR-RES ovarian 63.5%

COc1ccc(CNc2nc3ccccc3c3c(=O)c4ccccc4sc23)cc1OC
inactive: SR leukemia 65.3% | RPMI-8226 leukemia 87.3% | OVCAR-8 ovarian 64.8% | OVCAR-5 ovarian 97.2% | OVCAR-4 ovarian 62.1% | SK-OV-3 ovarian 81.9% | IGROV1 ovarian 80.6% | OVCAR-3 ovarian 82.6% | HS 578T breast 65.8% | NCI/ADR-RES ovarian 74.3%

COc1ccc(-c2nnc(SCC(=O)Nc3ccc(C(=O)/C=C/c4ccc(Cl)cc4)cc3)o2)cc1OC
active: OVCAR-4 ovarian -17.1%
inactive: SR leukemia 24.2% | RPMI-8226 leukemia 59.4% | OVCAR-8 ovarian 37.4% | OVCAR-5 ovarian 90.5% | SK-OV-3 ovarian 87.4% | IGROV1 ovarian 70.4% | OVCAR-3 ovarian 106% | HS 578T breast 102% | NCI/ADR-RES ovarian 38.4%

CC(C)CNCC(O)COc1ccc(C(C)(C)c2ccc(OCC(O)CNCC(C)C)cc2)cc1 (stereo not given)
inactive: OVCAR-8 ovarian 53.4% | OVCAR-5 ovarian 80.8% | OVCAR-4 ovarian 81% | SK-OV-3 ovarian 86.9% | IGROV1 ovarian 47.4% | OVCAR-3 ovarian 44.5% | HS 578T breast 65.4% | NCI/ADR-RES ovarian 86.7%
active: SR leukemia -38.7% | RPMI-8226 leukemia -9.88%

Cc1nccc2c3ccc(OCc4cn(Cc5ccc(Br)cc5)nn4)cc3n(CCCc3ccccc3)c12
inactive: SR leukemia 77.8% | RPMI-8226 leukemia 72.9% | OVCAR-8 ovarian 60.8% | OVCAR-5 ovarian 106% | OVCAR-4 ovarian 50.9% | SK-OV-3 ovarian 81.6% | IGROV1 ovarian 77.4% | OVCAR-3 ovarian 82.1% | HS 578T breast 66.9% | NCI/ADR-RES ovarian 78.8%

C=CC(C)(O)CCC1C(=C)CCC2C(C)(C)CCCC12C (stereo not given)
inactive: SR leukemia 90.2% | RPMI-8226 leukemia 102% | OVCAR-8 ovarian 114% | OVCAR-5 ovarian 106% | OVCAR-4 ovarian 114% | SK-OV-3 ovarian 94.1% | IGROV1 ovarian 108% | OVCAR-3 ovarian 105% | HS 578T breast 113% | NCI/ADR-RES ovarian 101%

c1ccc2nc(Cn3cc[n+](Cc4ccc5ccccc5n4)c3)ccc2c1
inactive: SR leukemia 47.8% | RPMI-8226 leukemia 29.6% | OVCAR-8 ovarian 76.2% | OVCAR-5 ovarian 86.9% | OVCAR-4 ovarian 33.7% | SK-OV-3 ovarian 86.9% | IGROV1 ovarian 68.3% | OVCAR-3 ovarian 52% | HS 578T breast 75.3% | NCI/ADR-RES ovarian 107%

CC(=O)Oc1ccc(C(OC(C)=O)OC(C)=O)cc1
inactive: SR leukemia 88.8% | RPMI-8226 leukemia 107% | OVCAR-8 ovarian 114% | OVCAR-5 ovarian 108% | OVCAR-4 ovarian 117% | SK-OV-3 ovarian 97.6% | IGROV1 ovarian 109% | OVCAR-3 ovarian 103% | HS 578T breast 105% | NCI/ADR-RES ovarian 103%

Nc1ncnc2c1ncn2C1OC(COC(c2ccccc2)(c2ccccc2)c2ccccc2)C(O)C1O (stereo not given)
inactive: SR leukemia 89.6% | RPMI-8226 leukemia 82.1% | OVCAR-8 ovarian 96.7% | OVCAR-5 ovarian 85.7% | OVCAR-4 ovarian 95.2% | SK-OV-3 ovarian 123% | IGROV1 ovarian 107% | OVCAR-3 ovarian 106% | HS 578T breast 84.1% | NCI/ADR-RES ovarian 89.2%

COc1cc(/C=C2/Oc3cc4occc4c(OC)c3C2=O)ccc1OCC(=O)Nc1ccncc1
inactive: SR leukemia 102% | RPMI-8226 leukemia 91.4% | OVCAR-8 ovarian 104% | OVCAR-5 ovarian 113% | OVCAR-4 ovarian 111% | SK-OV-3 ovarian 93.1% | IGROV1 ovarian 96.3% | OVCAR-3 ovarian 99.8% | HS 578T breast 95.1% | NCI/ADR-RES ovarian 107%

Cl[C@@H]1CCO[C@H](c2cc3ccccc3c3ccccc23)C1
inactive: SR leukemia 93.8% | RPMI-8226 leukemia 83.3% | OVCAR-8 ovarian 98.9% | OVCAR-5 ovarian 91.5% | OVCAR-4 ovarian 94.8% | SK-OV-3 ovarian 97.2% | IGROV1 ovarian 97.9% | OVCAR-3 ovarian 108% | HS 578T breast 103% | NCI/ADR-RES ovarian 103%

O=C(O)c1ccc(-c2nn(-c3ccc(C(=O)O)cc3)cc2/C=N/Nc2c(F)c(F)cc(F)c2F)cc1
inactive: SR leukemia 94% | RPMI-8226 leukemia 103% | OVCAR-8 ovarian 108% | OVCAR-5 ovarian 101% | OVCAR-4 ovarian 111% | SK-OV-3 ovarian 97.9% | IGROV1 ovarian 108% | OVCAR-3 ovarian 104% | HS 578T breast 112% | NCI/ADR-RES ovarian 105%

S=C=NP1(N=C=S)=NP(N=C=S)(N=C=S)=NP(N=C=S)(N=C=S)=NP(N=C=S)(N=C=S)=N1 (stereo not given)
inactive: SR leukemia 88.8% | RPMI-8226 leukemia 103% | OVCAR-8 ovarian 95.6% | OVCAR-5 ovarian 107% | OVCAR-4 ovarian 96.7% | SK-OV-3 ovarian 84.3% | IGROV1 ovarian 97.9% | OVCAR-3 ovarian 112% | HS 578T breast 98.5% | NCI/ADR-RES ovarian 107%

Cc1cccc(Cc2cnc(NC(=O)CCc3ccc(C)o3)s2)c1
inactive: OVCAR-8 ovarian 20.3% | OVCAR-5 ovarian 35.7% | OVCAR-4 ovarian 53.3% | SK-OV-3 ovarian 24.5% | IGROV1 ovarian 32.2% | HS 578T breast 27.6% | NCI/ADR-RES ovarian 17.2%
active: SR leukemia 5.14% | RPMI-8226 leukemia 5.07% | OVCAR-3 ovarian 2.58%

CC(Cl)(CCl)CS(=O)(=O)c1ccc(Cl)cc1 (stereo not given)
inactive: SR leukemia 96.2% | RPMI-8226 leukemia 99.8% | OVCAR-8 ovarian 97.4% | OVCAR-5 ovarian 113% | OVCAR-4 ovarian 111% | SK-OV-3 ovarian 102% | IGROV1 ovarian 115% | OVCAR-3 ovarian 110% | HS 578T breast 97.3% | NCI/ADR-RES ovarian 110%

O=[N+]([O-])c1cccc2cc(S(=O)(=O)O)ccc12
inactive: SR leukemia 103% | RPMI-8226 leukemia 99% | OVCAR-8 ovarian 98.9% | OVCAR-5 ovarian 107% | OVCAR-4 ovarian 114% | SK-OV-3 ovarian 95.1% | IGROV1 ovarian 104% | OVCAR-3 ovarian 99.8% | HS 578T breast 107% | NCI/ADR-RES ovarian 101%

CN(CCNCc1ccccn1)CCNCc1ccccn1
inactive: RPMI-8226 leukemia 18.9% | OVCAR-8 ovarian 13.5% | IGROV1 ovarian 26.9% | HS 578T breast 48.9%
active: SR leukemia 9.92% | OVCAR-5 ovarian -1.39% | OVCAR-4 ovarian -17.3% | SK-OV-3 ovarian -23% | OVCAR-3 ovarian -37.1% | NCI/ADR-RES ovarian 4.32%

CS(=O)(=O)Nc1cccc(-c2ccc3ncnc(Nc4cncc(Cl)c4)c3c2)c1
inactive: OVCAR-8 ovarian 38.7% | OVCAR-5 ovarian 56.7% | OVCAR-4 ovarian 50.9% | OVCAR-3 ovarian 31.9% | NCI/ADR-RES ovarian 79.7%
active: SR leukemia -10.5% | RPMI-8226 leukemia -8.07% | SK-OV-3 ovarian -7.86% | IGROV1 ovarian -13.8% | HS 578T breast -2.64%

OCc1cn(-c2ccc(Cl)cc2)nc1-c1ccc(O)cc1
inactive: SR leukemia 82.1% | RPMI-8226 leukemia 97.3% | OVCAR-8 ovarian 106% | OVCAR-5 ovarian 99.9% | OVCAR-4 ovarian 91.6% | SK-OV-3 ovarian 105% | IGROV1 ovarian 91.3% | OVCAR-3 ovarian 108% | HS 578T breast 105% | NCI/ADR-RES ovarian 94.7%

COc1cc(C(=O)NNC(=O)c2ccccc2O)cc(OC)c1OC
inactive: SR leukemia 77.8% | RPMI-8226 leukemia 86.8% | OVCAR-8 ovarian 82.9% | OVCAR-5 ovarian 103% | OVCAR-4 ovarian 110% | SK-OV-3 ovarian 87.8% | IGROV1 ovarian 98.8% | OVCAR-3 ovarian 109% | HS 578T breast 95.1% | NCI/ADR-RES ovarian 94.5%

CCCCOc1c(N)cccc1C(=O)OCCN(CC)CC
inactive: SR leukemia 83.9% | RPMI-8226 leukemia 123% | OVCAR-8 ovarian 92.8% | OVCAR-5 ovarian 113% | OVCAR-4 ovarian 107% | SK-OV-3 ovarian 108% | IGROV1 ovarian 104% | OVCAR-3 ovarian 101% | HS 578T breast 102% | NCI/ADR-RES ovarian 106%

C#C[C@H](O)/C=C/CCCCCCC#C[C@H](O)CC[C@@H](O)C#CCCCCCC/C=C/[C@@H](O)C#C
inactive: RPMI-8226 leukemia 21.3% | OVCAR-8 ovarian 89.1% | OVCAR-5 ovarian 111% | OVCAR-4 ovarian 101% | SK-OV-3 ovarian 105% | OVCAR-3 ovarian 96% | HS 578T breast 95.9% | NCI/ADR-RES ovarian 54.5%
active: SR leukemia -22.8% | IGROV1 ovarian -37.6%

CS(=O)(=O)Nc1cccc(-c2ccc3ncnc(Nc4ccc(F)c(Cl)c4)c3c2)c1
active: SR leukemia -2.28% | SK-OV-3 ovarian -10.8% | IGROV1 ovarian -3.89%
inactive: RPMI-8226 leukemia 18.4% | OVCAR-8 ovarian 29% | OVCAR-5 ovarian 49.1% | OVCAR-4 ovarian 37% | OVCAR-3 ovarian 25.9% | HS 578T breast 11.5% | NCI/ADR-RES ovarian 39.2%

O=C1c2ccccc2OC=C(c2ccccc2)N1CCCCNc1ccc(F)cc1
inactive: SR leukemia 81% | RPMI-8226 leukemia 69.8% | OVCAR-8 ovarian 80.6% | OVCAR-5 ovarian 95.7% | OVCAR-4 ovarian 89.9% | SK-OV-3 ovarian 67.9% | IGROV1 ovarian 81.9% | OVCAR-3 ovarian 110% | HS 578T breast 94.7% | NCI/ADR-RES ovarian 85.8%

COc1cc(/C=C\c2cc(/C=C\c3ccc(O)c(OC)c3)n(C(=O)CNc3ccccc3OC)n2)ccc1O
active: SR leukemia 2.38%
inactive: RPMI-8226 leukemia 80.1% | OVCAR-8 ovarian 84.6% | OVCAR-5 ovarian 102% | OVCAR-4 ovarian 84.2% | SK-OV-3 ovarian 83.8% | IGROV1 ovarian 90.5% | OVCAR-3 ovarian 59.7% | HS 578T breast 49.8% | NCI/ADR-RES ovarian 54.4%

CCOc1ccc(NC2=C(Cl)C(=O)c3ccccc3C2=O)cc1
active: SR leukemia -6.21% | IGROV1 ovarian 0.21%
inactive: RPMI-8226 leukemia 41.7% | OVCAR-8 ovarian 62.7% | OVCAR-5 ovarian 110% | OVCAR-4 ovarian 91.9% | SK-OV-3 ovarian 92.1% | OVCAR-3 ovarian 43.5% | HS 578T breast 95.4% | NCI/ADR-RES ovarian 98.5%

O=S(=O)(CCN1CCOCC1)Nc1cncc(-c2ccc3ncnc(Nc4ccc(F)c(Cl)c4)c3c2)c1
inactive: SR leukemia 90% | RPMI-8226 leukemia 82.4% | OVCAR-8 ovarian 72.8% | OVCAR-5 ovarian 69.3% | OVCAR-4 ovarian 82.2% | SK-OV-3 ovarian 33.5% | IGROV1 ovarian 10.8% | OVCAR-3 ovarian 50.6% | HS 578T breast 37% | NCI/ADR-RES ovarian 87.3%

Source: PubChem BioAssay (NCI)
